Source: the supplement of paper PMC12340641

Assays:
[1] = target: IKZF1 (dCK*-IKZF1 fusion in HEK293FT) (UniProt Q13422); test: inhibition of IKZF1 HTRF signal (DMSO = 0%, pomalidomide 10 uM = 100%); higher = lower IKZF1 protein level; conditions: compound concentration: 5 uM, overnight (~20 h)
Outline: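 After overnight treatment at 37 °C with 5 μM compound in single wells, HEK293FT cells (2000/well, 384-well) stably expressing an IKZF1 fusion were lysed for 30 min at room temperature. A commercial HTRF total-IKZF1 antibody kit was incubated with the lysate overnight, and the time-resolved FRET ratio at 665/620 nm was corrected for background. Data are given as percent inhibition of IKZF1 signal relative, on each plate, to vehicle and a reference degrader, set at 0% and 100% respectively.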

HEK293FT dCK*-only = test: relative growth in counter assay (no AraC = 100%, AraC + DMSO = 0%); higher = more growth rescue independent of IKZF1; conditions: compound concentration: 5 uM; AraC concentration: 0.3 uM; overnight pretreatment + 4 days AraC
Outline: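 Counter assay in HEK293FT cells expressing dCK* alone (300/well, 384-well). Cells received 5 μM compound 2 h after seeding, then after overnight at 37 °C a nucleoside suicide substrate at 0.3 μM plus medium for 4 days. On day 5, Hoechst 33342-stained nuclei were counted by imaging. Relative growth was normalised per plate to wells without suicide substrate (100%) and substrate plus vehicle (0%).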

HEK293FT dCK*-IKZF1 = test: relative growth recovery (pomalidomide 10 uM = 100%, DMSO = 0%); higher = more growth rescue (IKZF1 fusion degradation); conditions: compound concentration: 5 uM; AraC concentration: 0.3 uM; overnight pretreatment + 4 days AraC
Outline: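 Means of duplicates from different days are given for growth recovery, normalised per plate against a reference degrader and vehicle. The reference degrader set the 100% level and vehicle the 0% level. HEK293FT cells stably expressing a deoxycytidine kinase–IKZF1 fusion (300/well, 384-well) received 5 μM compound 2 h after seeding and, after overnight at 37 °C, 0.3 μM of a nucleoside suicide substrate plus medium for 4 days. Nuclei stained with Hoechst 33342 were then counted by whole-well imaging on day 5.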

Sequence of IKZF1 (dCK*-IKZF1 fusion in HEK293FT) (Q13422 whole entry, looked up, the tested form may be a part): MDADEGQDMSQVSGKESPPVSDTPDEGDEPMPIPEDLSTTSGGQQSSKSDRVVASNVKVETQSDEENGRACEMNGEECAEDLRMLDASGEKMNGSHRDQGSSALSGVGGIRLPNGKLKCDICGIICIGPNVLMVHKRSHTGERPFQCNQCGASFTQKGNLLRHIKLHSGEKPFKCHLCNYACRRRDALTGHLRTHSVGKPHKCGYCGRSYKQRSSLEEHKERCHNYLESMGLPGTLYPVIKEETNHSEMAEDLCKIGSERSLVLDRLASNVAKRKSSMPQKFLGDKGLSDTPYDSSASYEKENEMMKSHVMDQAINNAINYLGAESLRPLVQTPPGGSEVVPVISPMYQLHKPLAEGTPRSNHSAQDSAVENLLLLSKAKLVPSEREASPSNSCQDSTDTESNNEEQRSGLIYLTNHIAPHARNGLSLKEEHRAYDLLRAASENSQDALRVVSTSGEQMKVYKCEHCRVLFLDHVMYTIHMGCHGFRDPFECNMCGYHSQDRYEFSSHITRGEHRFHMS

Row | Structure (SMILES) | inhibition of IKZF1 HTRF signal [1] | relative growth in counter assay (HEK293FT dCK*-only) | relative growth recovery (HEK293FT dCK*-IKZF1)
1 | C[C@H]1CCC/C=C/C2C[C@H](O)C[C@H]2[C@H](O)/C=C/C(=O)O1 (stereo partly specified) [brefeldin-a] | 2.49% | -32.6% | -10%
2 | O=C(CCCN1CCC(n2c(=O)[nH]c3ccccc32)CC1)c1ccc(F)cc1 [benperidol] | -18.1% | 4.87% | 1.78%
3 | Oc1c(I)cc(I)cc1I | 11% | 4.58% | 2.79%
4 | CC(=O)OC[C@]12CCC(C)=C[C@H]1O[C@@H]1[C@H](O)[C@@H](OC(C)=O)[C@@]2(C)[C@@]12CO2 [Diacetoxyscirpenol] | 93.3% | -34.2% | -12.7%
5 | NCC1(CC(=O)O)CCCCC1 | -1.54% | -10.5% | -0.56%
6 | Clc1ccc(C(OCCN2CCCCC2)c2ccccc2)cc1 (stereo unspecified) | -26.4% | -4.94% | -0.525%
7 | Clc1ccccc1C(c1ccccc1)(c1ccccc1)n1cccn1 | -25.1% | 1.96% | -1.69%
8 | O=C1/C(=C/c2ccccc2)C[C@@]2(O)C3Cc4ccc(O)c5c4[C@@]2(CCN3CC2CC2)[C@H]1O5 | 27.9% | -34.5% | -12.6%
9 | CN(C)C(=S)SSC(=S)N(C)C | -13.8% | -35.1% | -12.7%
10 | ClC(C=C3)=C(Cl)C=[C@@]3[C@H]2C1=CC=CC=C1[C@H](NC)C2 [indatraline] | 28.4% | 0.14% | -3.33%
11 | C[C@]12CC[C@H](O)C[C@H]1CC[C@@H]1[C@@H]2C[C@@H](O)[C@]2(C)[C@@H](C3=CC(=O)OC3)CC[C@]12O [Digoxigenin] | 22.7% | -33.8% | -10.9%
12 | COc1cc([C@@H]2c3cc4c(cc3[C@H](O)[C@H]3COC(=O)[C@H]23)OCO4)cc(OC)c1OC | 50% | -33.7% | -11.7%
